Data on 96 compounds can be found in PubChem BioAssay AID751 (NMMLSC, 2007).

Molecules are shown by their SMILES. In all, about 24,000 compounds went through this assay and about 40 (0.2%) were called active. The sample holds actives, similar compounds and a random draw of the others, so the mix is not that of the screen. Unmarked numbers belong to inactive results.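 How the source made its calls: active means inhibition of disassembly above about 33% (limit read from the data); inconclusive means likely self-fluorescent, control bead median signal at least 40; inactive means the rest.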

In the test the test system is 26S proteasome (yeast, GFP-tagged, ATP-dependent disassembly). Nature of the test: blockers of yeast 26S proteasome breakdown – biochemical, bead-based flow cytometry, GFP-tagged proteasome, primary screen (AID 751).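 Further: plate controls were ATP control with full disassembly for no effect and ATP-gamma-S intact proteasomes for full effect; higher percent means more bead fluorescence retained so stronger block of disassembly.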 The note with it: anti-FLAG beads, stronger effect = higher value, concentration not given here.
On to `CC(=O)Nc1nonc1-c1nc2ccccc2n1Cc1ccccn1`, for which the inhibition of disassembly was 5.18%.

Consider `CCc1ccc(NC(=O)CSc2nc3ccccc3c(=O)n2CCN2CCOCC2)cc1`, for which the inhibition of disassembly was -3.37%.

For the compound `NS(=O)(=O)c1cc2c(cc1Cl)NC(C(Cl)Cl)NS2(=O)=O` (stereo unspecified), the inhibition of disassembly is -0.98%.

Consider `CCOC(=O)C1C(=O)C=C(c2ccc(OC)cc2)CC1c1ccco1` (stereo unspecified), for which the inhibition of disassembly is -0.2%.

With `O=C1CC(c2cccc(Br)c2)C2=C(CCCC2=O)N1` (stereo unspecified), the inhibition of disassembly was 2.93%.

On to `CCc1nnc(NC(=O)CCC(=O)O)s1`, for which the inhibition of disassembly is -0.71%.

Regarding `COc1ccc(C(=O)N(CCN2CCOCC2)CC(=O)NC2CCCC2)cc1OC`, the inhibition of disassembly is 1%.

In the case of `O=C(CCCCn1c(=O)[nH]c2ccccc2c1=O)NCc1ccc2c(c1)OCO2`, the inhibition of disassembly was 1.45%.

In the case of `CC(=O)Nc1ccc(NS(=O)(=O)c2cc(C)sc2C)cc1`, the inhibition of disassembly was 1.22%.

As to `Cc1ccc(C(c2sc3nc(C)nn3c2O)N2CCN(c3ccc(F)cc3)CC2)cc1` (stereo unspecified), the inhibition of disassembly was -0.24%.

For the compound `COc1cccc(N2C(=O)C3CCCN3C2c2ccc(F)cc2)c1` (stereo unspecified), the inhibition of disassembly is 137% (active).

Turning to `CC(C)C1N=C2c3ccccc3N=C(SCC(=O)c3ccc(O)c(O)c3)N2C1=O` (stereo unspecified), the inhibition of disassembly is -7.17%.

For the compound `CC(=O)Nc1cc2ccc(OC(C)=O)cc2oc1=O`, the inhibition of disassembly is 0.02%.

Turning to `Cc1cc(=O)n2nc(N3CCCC(C(=O)NCCC4=CCCCC4)C3)sc2n1` (stereo unspecified), the inhibition of disassembly was -1.75%.

On to `Cc1nnc(NC(=O)CCC(=O)N2CCC(C)CC2)s1`, for which the inhibition of disassembly is -1.57%.

Take `COc1ccc(CCNC(=O)CCCCn2c(=O)[nH]c3ccccc3c2=O)cc1OC`: the inhibition of disassembly is -2.22%.

Take `O=C(Cn1nnc(-c2ccc(CN3CCOCC3)cc2)n1)NC1CCCCC1`: the inhibition of disassembly is 0.56%.

With `CC(C(=O)N1CCOCC1)N1c2cccc3cccc(c23)S1(=O)=O` (stereo unspecified), the inhibition of disassembly is -0.85%.

As for `CCN(c1ccc2c(c1)OCO2)S(=O)(=O)c1cc(Br)cc2c1N(C(=O)C1CC1)CC2`, the inhibition of disassembly is 28.9% (active).

Consider `O=C(CN1C(=O)COc2ccccc21)NCCN1CCc2ccccc2C1`, for which the inhibition of disassembly is -0.95%.

On to `COc1ccc2oc(=O)c(C(=O)N3CCN(c4ccccc4F)CC3)cc2c1`, for which the inhibition of disassembly is -0.83%.

On to `COc1ccccc1CNC(=O)CCCn1c(=O)c2ccccc2n(CC(=O)NC2CCCC2)c1=O`, for which the inhibition of disassembly was -1.05%.

As to `Cc1ccc(S(=O)(=O)N(C)CC(=O)NC2CCCC2)cc1`, the inhibition of disassembly was 1.94%.

Regarding `O=C(CCN1C(=O)c2ccncc2C1=O)Nc1ccc2c(c1)OCCO2`, the inhibition of disassembly is -0.98%.

Turning to `Cc1cc(C(=O)NCCCc2ccccc2)no1`, the inhibition of disassembly was 0.81%.

For `O=C(Nc1c2c(nn1-c1ccc(F)cc1)CS(=O)C2)C12CC3CC(CC(C3)C1)C2` (stereo unspecified), the inhibition of disassembly is -2.52%.

Take `CCCCOC(=O)Nc1nccs1`: the inhibition of disassembly was 0.85%.

For `CCOC(=O)C1CCCN(C(=O)Cn2ncc3c(=O)oc4ccc(C)cc4c32)C1` (stereo unspecified), the inhibition of disassembly is -1.55%.

`CCOC(=O)N1CCC(NC(=O)CN2C(=O)COc3ccc(C(C)(C)C)cc32)CC1`: the inhibition of disassembly is -0.61%.

As for `Cc1nn(-c2ccccc2)c2[nH]c(C(F)(F)F)cc(=O)c12`, the inhibition of disassembly was 0.28%.

In the case of `Cn1c(=O)[nH]c(=O)c2c1nc(N(CCO)Cc1ccccc1)n2Cc1ccccc1Cl`, the inhibition of disassembly is 0.72%.

Turning to `CCCOC(=O)Nc1sc2c(c1C(=O)OCC)CCC2`, the inhibition of disassembly was 1.34%.

`CCOC(=O)CN1C(=O)C(O)(CC(=O)c2ccccn2)c2ccccc21` (stereo unspecified): the inhibition of disassembly is 0.68%.

For `COc1ccc(N2C(=O)C3CCCN3C2c2cc(OC)c(OC)cc2OC)cc1` (stereo unspecified), the inhibition of disassembly is 1.25%.

As to `O=C1c2ccncc2C(=O)N1C1CCCCC1`, the inhibition of disassembly is -0.82%.

Consider `Cc1nc2sc(C(c3ccco3)N3CCC4(CC3)OCCO4)c(O)n2n1` (stereo unspecified), for which the inhibition of disassembly is -1.33%.

With `Brc1cnc(N2CCCC2)nc1N1CCCCC1`, the inhibition of disassembly was -0.98%.

Regarding `COc1ccc(Cn2nnc3c(=O)[nH]c(C4CCN(C(=O)c5ccccc5Cl)CC4)nc32)cc1`, the inhibition of disassembly is -0.42%.

Turning to `Cc1c2cnn(-c3ccccc3)c(=O)c2c(C)n1CCCC(=O)N1CCN(C)CC1`, the inhibition of disassembly was 0.62%.

On to `CN(Cc1ccccc1)C(=O)CCNC(=O)Cn1cnc2ccccc2c1=O`, for which the inhibition of disassembly was -0.53%.

Regarding `COc1ccccc1NC(=O)CN1CCN(S(=O)(=O)c2ccc(Br)cc2)CC1`, the inhibition of disassembly is -0.52%.

On to `Cn1c(COc2ccc(Cl)cc2)nc2ccccc2c1=O`, for which the inhibition of disassembly is -1.78%.

In the case of `CC12CN3CC(C)(CN(C1)C3c1ccc(Cl)cc1Cl)C2=O` (stereo unspecified), the inhibition of disassembly is 1.12%.

On to `Cc1cc(Nc2ccc(Br)cc2F)n2ncnc2n1`, for which the inhibition of disassembly is -4.6%.

For the compound `COCCn1c(CN(Cc2ccccc2)Cc2ccccc2)nc2c1c(=O)n(C)c(=O)n2C`, the inhibition of disassembly is 0.04%.

Consider `COc1ccccc1C(=O)NCCn1cc(SCC(=O)NCc2ccco2)c2ccccc21`, for which the inhibition of disassembly was 0.52%.

For the compound `CCOc1ccc(C2C(C(=O)NC)=C(C)Nc3nc4ccccc4n32)cc1OC` (stereo unspecified), the inhibition of disassembly was -0.82%.

For `O=C(C(NS(=O)(=O)c1cccc2nsnc12)c1ccccc1)N1CCN(c2ccccn2)CC1` (stereo unspecified), the inhibition of disassembly is 0.34%.

`COc1ccc(CN2CN(C(C)C)CSC2=S)cc1`: the inhibition of disassembly is -0.35%.

Consider `CCN(CC)C(=O)N1CCN(C(=O)c2ccc(C)cn2)CC1`, for which the inhibition of disassembly was 0.26%.

For the compound `O=C1CC(c2cccc(F)c2)C2=C(CCCC2=O)N1` (stereo unspecified), the inhibition of disassembly is -0.41%.

For the compound `CCCn1nnc2sc3c(c2c1=O)CCC(C)C3` (stereo unspecified), the inhibition of disassembly was -0.93%.

On to `CNC(=O)c1ccc2nc(NC(C)=O)sc2c1`, for which the inhibition of disassembly is 3.41%.

With `CCCn1c(C(O)c2ccc(OCC)cc2)nc2ccccc21` (stereo unspecified), the inhibition of disassembly is 0.49%.

In the case of `COc1ccc(C2C(C(=O)Nc3ccccc3OC)=C(C)Nc3nnnn32)c(OC)c1` (stereo unspecified), the inhibition of disassembly was -0.27%.

`CNC(=O)Nc1cc(C(C)(C)C)no1`: the inhibition of disassembly was -0.8%.

Take `COc1ccc(-c2nc(CS(=O)CC(=O)N3CCc4ccccc4C3)c(C)o2)cc1` (stereo unspecified): the inhibition of disassembly was 1.96%.

`COC(=O)C1C(=O)c2c([nH]c(C(=O)OCCSC)c2C)CC1C` (stereo unspecified): the inhibition of disassembly is -0.89%.

In the case of `CCOC(=O)c1c(C)oc2ccc(OCC(=O)N(CC)CC)cc12`, the inhibition of disassembly was 0.35%.

Take `CCOC(=O)C1CCN(C(=O)c2oc3ccc(S(=O)(=O)N4CCCCCC4)cc3c2C)CC1`: the inhibition of disassembly was 0.89%.

Regarding `O=c1c2[nH]c3ccc(Cl)cc3c2ncn1Cc1ccccn1`, the inhibition of disassembly was -0.64%.

With `COc1ccc2c(c1)CCc1c(C(=O)N3CCCC3)noc1-2`, the inhibition of disassembly is -0.25%.

As for `C=CCOc1ccc(C2/C(=C(\O)c3c(C)[nH]c(C(=O)OC)c3C)C(=O)C(=O)N2CCN(C)C)cc1` (stereo unspecified), the inhibition of disassembly is -2.37%.

Regarding `CCN(CCCNC(=O)C1CCN(S(=O)(=O)c2cnc[nH]2)CC1)c1ccccc1`, the inhibition of disassembly was 0.49%.

In the case of `CCCN(CCC)CCNC(=O)c1cc2c(C)nc3ccccc3c2o1`, the inhibition of disassembly is 5.25%.

For the compound `COC(=O)c1ccccc1NC(=O)c1cncc(Br)c1`, the inhibition of disassembly is 1.29%.

In the case of `CN(CC(=O)NC1CCCCC1)S(=O)(=O)c1cccc2cccnc12`, the inhibition of disassembly is -0.29%.

Consider `C#CC(C)(C)NC(=O)CSc1nc2c(c(=O)n(C)c(=O)n2C)n1CCCC`, for which the inhibition of disassembly is 0.06%.

With `CCCCc1nc2c(=O)[nH]c3ccccc3c2o1`, the inhibition of disassembly is 0.25%.

For `Cc1cc(C)c(C)c(S(=O)(=O)Nc2ccc(O)cc2)c1C`, the inhibition of disassembly was 0.6%.

Regarding `O=C(COc1ccccc1F)NC1CC1`, the inhibition of disassembly is -1.13%.

For the compound `CC(=O)NCC(=O)N(C)C(C(=O)Nc1ccc2c(c1)OCCO2)c1ccccc1` (stereo unspecified), the inhibition of disassembly is 2.08%.

For the compound `N#CCCn1ncc2ccccc21`, the inhibition of disassembly is -0.94%.

On to `CCCCN(CC)C(=O)CN(C)S(=O)(=O)c1cccc2nsnc12`, for which the inhibition of disassembly was -0.83%.

On to `CCSc1nc2c(c(=O)[nH]1)C(c1cccnc1)C(C(=O)OC(C)C)=C(C)N2` (stereo unspecified), for which the inhibition of disassembly is 0.035%.

Regarding `CC(C)CNS(=O)(=O)c1ccc(OCC(=O)Nc2ccc3c(c2)OCO3)c(Cl)c1`, the inhibition of disassembly was 0.65%.

With `CN1CCN(CCCNC(=O)c2cc3c(=O)oc4ccccc4c3s2)CC1`, the inhibition of disassembly was -0.65%.

Consider `O=C(Nc1nc2ccc(S(=O)(=O)N3CCCC3)cc2s1)C1CCCO1` (stereo unspecified), for which the inhibition of disassembly was -0.99%.

Take `Cc1cc(Nc2cccc(C)c2C)n2ncnc2n1`: the inhibition of disassembly is 1.4%.

Turning to `COc1ccc(CCNC(=O)c2ccc3c(c2)NC(=O)C(N2CCOCC2)S3)cc1OC` (stereo unspecified), the inhibition of disassembly was 7.35%.

For the compound `COCCCN(C(=O)Cn1ncc2c(=O)oc3ccc(C)cc3c21)C(C)c1ccncc1` (stereo unspecified), the inhibition of disassembly is -1.07%.

Take `Cc1nc2ncnn2c(C)c1CCC(=O)N1CCN(C(=O)c2ccco2)CC1`: the inhibition of disassembly was -0.22%.

For the compound `Cc1c(C(=O)N2CC(C)OC(C)C2)sc2nc(-c3ccccc3)cn12` (stereo unspecified), the inhibition of disassembly was 0.65%.

As for `Cc1ccc(NC(=O)C2CC(c3ccc(F)cc3)=NO2)cc1` (stereo unspecified), the inhibition of disassembly was 0.38%.

Take `CC(C)CNC(=O)c1cc(-c2ccc(Br)cc2)on1`: the inhibition of disassembly was -0.25%.

Take `O=C(c1cc(-c2ccccc2O)on1)N1CCCC1`: the inhibition of disassembly is 3.8%.

As to `CC1CCCN(C(=O)c2ccc3c(c2)C(=O)N(CCC2=CCCCC2)C3=O)C1` (stereo unspecified), the inhibition of disassembly is -0.2%.

With `CCS(=O)(=O)N1CCC(C(=O)N2CCN(c3ccccc3)CC2)CC1`, the inhibition of disassembly was 0.05%.

Regarding `Cn1c(C(=O)NCCN2CCc3ccccc3C2)cc2c(=O)[nH]c3ccccc3c21`, the inhibition of disassembly was -0.79%.

In the case of `CC1C=CCC2C(=O)N(c3cccc(C(=O)N4CCCCCC4)c3)C(=O)C12` (stereo unspecified), the inhibition of disassembly is -0.22%.

Take `Cc1ccc(C2CC(=O)NC(SCC(=O)OCc3ccccc3)=C2C#N)o1` (stereo unspecified): the inhibition of disassembly was -1.12%.

Take `COc1cccc(Nc2nnc(SCC(=O)N3CC(C)OC(C)C3)s2)c1` (stereo unspecified): the inhibition of disassembly was -3.96%.

For `CCOc1cc2[nH]c(=S)n(CCCN3CCCC3=O)c(=O)c2cc1OCC`, the inhibition of disassembly was -0.66%.

For the compound `O=C(CN1C(=O)C2C3C=CC(C3)C2C1=O)NCCc1ccccc1Cl` (stereo unspecified), the inhibition of disassembly was -3.34%.

Regarding `CCOc1cc(S(=O)(=O)NCc2ccc3c(c2)OCO3)ccc1F`, the inhibition of disassembly was -0.11%.

In the case of `O=C(O)c1ccc(NC(=O)c2cccs2)cc1`, the inhibition of disassembly is -9.2%.
